Data reported in PubChem BioAssay (NCI).
The panel holds about 83,000 compounds, 20% with a hit somewhere; the sample as a whole holds those more often.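 96-well plates, one dose, 48 hours. Percent growth reported; active if below 10.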 Active and inactive are the calls of the source.

Each molecule was assayed on HCT-15 colon (assay: NCI-60 one-dose screen, 48 h (100 = growth as untreated, 0 = no growth, -100 = all killed)). Conditions: 10 µM unless noted.
Experimental: Growth inhibition of the HCT-15 human tumor cell line is measured as a screen for anti-cancer activity. Cells are grown in 96 well plates and exposed to the test compound for 48 hours. Compounds are tested at a single concentration, which is 10^-5 M for most compounds. The reported endpoint is percent growth (GI% or GIPRCNT), where numbers from 0 - 100% represent growth inhibition, and numbers from -100% - 0 represent cell death. For example, a value of 40 represents 60% growth inhibition. A value of 0 means no net growth occurred over the course of the experiment. A value of -40 indicates 40% of cells at the beginning of the experiment died by the end of the experiment. A value of -100 means all cells are dead at the end of the experiment.
NCI-60 Human Tumor Cell Lines Screen was performed using the standard one-dose NCI protocol, which is described in more detail at https://dtp.cancer.gov/discovery_development/nci-60/default.htm.
Compounds with GIPRCNT values below 10 were considered active. Activity score was based on GIPRCNT using the following formula: […]
Score is 0 for GIPRCNT values of 100 or above, 50 for GIPRCNT values of 0, and 100 for GIPRCNT values of -100.
In the case of `CN1CCN(c2ccc3c(c2)nc(NNC(=O)c2ccncn2)c2cccn23)CC1`, the growth is reported as 25.1% (inactive).
With `C[C@H]1[C@H](C)CC[C@]2(COC(=O)c3cccnc3)CC[C@]3(C)C(=CC[C@@H]4[C@@]5(C)CCCNC(C)(C)[C@@H]5CC[C@]43C)[C@H]12` the growth was 39.5% (inactive).
In the case of `C=CCn1c(SCC(=O)Nc2cccc(C(=O)/C=C/c3ccc(OC)c(OC)c3)c2)nc2ccccc2c1=O`, the growth is reported as 72.4% (inactive).
In the case of `CCOC(=O)c1c(NC(=O)c2ccc(C(C)(C)C)cc2)sc2cc(OCCN3CCCCC3)ccc12`, the growth is reported as 22.3% (inactive).
In the case of `O=C(/C=C1\C=CN(CCCCO)c2ccccc21)n1ccc2ccccc21`, the growth is reported as 107% (inactive).
`C#C[C@]1(O)CC[C@H]2[C@@H]3CC=C4c5sc(Nc6nc(C)cc(OC)n6)nc5CC[C@]4(C)[C@H]3CC[C@@]21C` was tested, and the growth was 35.3% (inactive).
For `O=C1NC(=O)c2c1c1c3ccccc3ccc1c1[nH]c3ccccc3c21`, the growth was 13.4% (inactive).
`COc1ccc(-c2nc3cc(Cl)c(Cl)cc3n2CC(=O)N=Nc2c(O)[nH]c3ccccc23)cc1` was tested, and the growth was 30.6% (inactive).
With `O=C(Nc1cc(F)cc2cccnc12)c1cnc(N2CCOCC2)cn1` the growth was 32.4% (inactive).
In the case of `COc1ccc(-c2ccc3c4c(cccc24)C(=O)N(N2C(=O)c4cccc5cccc(c45)C2=O)C3=O)cc1`, the growth is reported as 99.1% (inactive).
With `COc1ccc([C@@H]2[C@@H](O)C(=O)N2c2cc(OC)c(OC)c(OC)c2)cc1Cl` the growth was 10.5% (inactive).
`O=C1Nc2ccc(Cl)cc2/C1=C/c1ccc(OCc2ccc(F)cc2)cc1` was tested, and the growth was 87.8% (inactive).
For `O=C1Nc2cc(OC(F)(F)F)ccc2Oc2ccc(-c3ccnc(N4CC[C@H](O)C4)c3)cc21`, the growth was -30.6% (active).
`CS(=O)(=O)c1ccc(-c2nn(-c3ccccc3)cc2/C=C/C(=O)c2ccc(Br)cc2)cc1` was tested, and the growth was 64% (inactive).
With `NS(=O)(=O)Oc1ccc2nc(Nc3ccc(F)c(F)c3)ccc2c1` the growth was 69.6% (inactive).
In the case of `CCN1CCN(Cc2ccc(C(=O)Nc3nc4ccc(Oc5ccnc(C(=O)NC)c5)cc4s3)cc2C(F)(F)F)CC1`, the growth is reported as 6.98% (active).
For `Nc1nc(-c2cccc([N+](=O)[O-])c2)c(N=Nc2ccccc2Cl)s1`, the growth was 48.9% (inactive).
`O=S(=O)(NC1CC2CCC1C2)c1ccc2c(c1)C(=NO)c1cc(S(=O)(=O)NC3CC4CCC3C4)ccc1-2` (stereo not given) was tested, and the growth was 31.2% (inactive).
With `C=CCn1c(SCC(=O)Nc2cccc(C(=O)/C=C/c3ccc(C)cc3)c2)nc2ccccc2c1=O` the growth was 62% (inactive).
For `COc1ccccc1/C=C/C=N/NC1=NC2C(S1)N(C)C(=O)N2c1ccccc1` (stereo not given), the growth was 12.1% (inactive).
With `Cc1cc2nc(C(Cl)Cl)nc(-c3ccco3)n2n1` the growth was 72% (inactive).
For `CCc1ccc(NC(=O)N[C@@H](Cc2cccc(C)c2)C(=O)N[C@@H]2C(=O)N3CCC[C@H]3C(=O)N3CCCC[C@H]3C(=O)N[C@@H](CO)C(=O)N3C[C@H](C)C[C@H]3C(=O)O[C@H]2C)c(F)c1`, the growth was 15.5% (inactive).
For `Cc1cc(NS(=O)(=O)c2ccc(-c3cnc(C4CC4)o3)cc2)ccc1I`, the growth was 30.5% (inactive).
In the case of `O=C1CSC(=O)N1Cc1cc2ccccc2nc1Cl`, the growth is reported as 101% (inactive).
For `CCN1C/C(=N\S(=O)(=O)c2ccccc2)N(CC)C1=S`, the growth was 101% (inactive).
In the case of `O=C(NNc1nc2cc(F)c(F)cc2n2cccc12)c1ncccn1`, the growth is reported as 28.8% (inactive).
With `COc1ccc(-c2oc3cc(O)cc(O)c3c(=O)c2OC)cc1O` the growth was 33.2% (inactive).
In the case of `N=c1c2cc(-c3ccccc3)oc2ncn1/N=C/c1ccccc1`, the growth is reported as 36.9% (inactive).
`COCCOc1ccc(-c2csc(NC(=O)CN3CCN(CCO)CC3)n2)cc1NS(=O)(=O)c1cccc2c(N(C)C)cccc12` was tested, and the growth was 85% (inactive).
`CC(=O)NC(C)(C)C(=O)N1CCC[C@H]1C(=O)NC(C)(C)C(=O)N[C@@H](C)C(=O)NC(C)(C)C(=O)N[C@@H](C)C(=O)N[C@@H](CCC(N)=O)C(=O)NC(C)(C)C(=O)N[C@H](C(=O)NC(C)(C)C(=O)NCC(=O)N[C@@H](CC(C)C)C(=O)NC(C)(C)C(=O)N1CCC[C@H]1C(=O)N[C@H](C(=O)NC(C)(C)C(=O)NC(C)(C)C(=O)N[C@@H](CCC(N)=O)C(=O)N[C@@H](CCC(N)=O)C(=O)N[C@H](CO)Cc1ccccc1)C(C)C)C(C)C` was tested, and the growth was 101% [4.25 µM] (inactive).
For `COc1cc(OC)c(S(N)(=O)=O)cc1C(=O)/C=C/c1ccccc1`, the growth was 11.3% (inactive).
In the case of `COC[C@@]1(C)CC[C@]2(C)CC[C@]3(C)C(=CC[C@@H]4[C@@]5(C)CCCNC(C)(C)[C@@H]5CC[C@]43C)C2C1` (stereo not given in full), the growth is reported as 16.1% (inactive).
With `O=C(Nc1cc(Cl)cc(Cl)c1)Nc1ccc2oc(=O)ccc2c1` the growth was 8.08% (active).
`O=C1Nc2ccc(Cl)cc2/C1=C/c1ccc(OCc2ccc(Br)cc2F)cc1` was tested, and the growth was 102% (inactive).
With `C/C(=C(/c1ccc(O)cc1)c1ccc(OCCN2CCCCCC2)cc1)c1ccccc1` the growth was -20.7% (active).
With `COc1cc(-c2nc(SCc3ccc(C)cc3)[nH]c(=O)c2C#N)ccc1OCc1ccccc1` the growth was 97.9% (inactive).
With `O=C(Nc1ccc(F)cc1)c1cc(-c2ccc(F)cc2F)ccc1O` the growth was 11.4% (inactive).
`CN(c1ccc(F)cc1)S(=O)(=O)c1ccc(-c2cnc(C3CC3)o2)cc1` was tested, and the growth was 17.9% (inactive).
In the case of `O=C(Nc1ccc(-c2nc(-c3cccc(O)c3)c(-c3ccnc(Br)c3)[nH]2)cc1)c1ccccc1`, the growth is reported as 7.12% (active).
In the case of `C/C(=C(/c1ccc(O)cc1)c1ccc(OCCN2CCCC2)cc1)c1ccc(Cl)cc1`, the growth is reported as -19.1% (active).
